# Measurements from the supplement of paper PMC9942566.
# ± gives the standard deviation of the averaged measurements.
# System: Serratia marcescens K904 PosmB-luxCDABE reporter (pMQ747)
# Experiment: PosmB-lux reporter fold induction (RLU/OD600 relative to no-compound control), highest over Biolog concentrations; higher = stronger reporter activation
# Conditions: ΔrcsB mutant CMS5177; 4 h
# Procedure: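 Serratia marcescens K904 (wild type) or its isogenic ΔrcsB mutant, carrying the Rcs-dependent PosmB-luxCDABE reporter plasmid pMQ747, was grown in LB at OD600 0.1 in Biolog Phenotype MicroArray plates PM11-20 for 4 h at 30-32°C. Each compound is present at 3-4 proprietary concentrations (not stated); per the Fig. S1 legend the value given is the highest fold over those wells. Three independent trials.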
row,SMILES,PosmB-lux reporter fold induction
1,"OC(CCN1CCCCC1)(c1ccccc1)c1ccccc1 [pridinol] (Biolog plate: PM20, well positions: F9-12)",1.5 ± 0.42
2,"CCN1CCN(C(=O)N[C@@H](C(=O)N[C@@H]2C(=O)N3[C@@H]2SC(C)(C)[C@@H]3C(=O)O)c2ccccc2)C(=O)C1=O [Piperacillin] (Biolog plate: PM14, well positions: F5-8)",1.2 ± 0.13
3,"O=C(OC[C@H]1O[C@@H](OC(=O)c2cc(O)c(O)c(OC(=O)c3cc(O)c(O)c(O)c3)c2)[C@H](OC(=O)c2cc(O)c(O)c(OC(=O)c3cc(O)c(O)c(O)c3)c2)[C@@H](OC(=O)c2cc(O)c(O)c(OC(=O)c3cc(O)c(O)c(O)c3)c2)[C@@H]1OC(=O)c1cc(O)c(O)c(OC(=O)c2cc(O)c(O)c(O)c2)c1)c1cc(O)c(O)c(OC(=O)c2cc(O)c(O)c(O)c2)c1 [tannic acid] (Biolog plate: PM17, well positions: F9-12)",0.888 ± 0.24
4,"NC[C@@H]1O[C@H](O[C@H]2[C@@H](O)[C@H](O[C@@H]3[C@@H](O)[C@H](N)C[C@H](N)[C@H]3O[C@H]3O[C@H](CO)[C@@H](O)[C@H](O)[C@H]3N)O[C@@H]2CO)[C@H](N)[C@@H](O)[C@@H]1O [Paromomycin] (Biolog plate: PM12, well positions: C1-4)",1.42 ± 0.79
5,"CN(C)[C@@H]1C(O)=C(C(N)=O)C(=O)[C@@]2(O)C(O)=C3C(=O)c4c(O)ccc(Cl)c4[C@@](C)(O)[C@H]3C[C@@H]12 [Chlortetracycline] (Biolog plate: PM11, well positions: A5-8)",1.3 ± 0.26
6,"CCN(CC)CC(=O)Nc1c(C)cccc1C [lidocaine] (Biolog plate: PM18, well positions: D9-12)",0.721 ± 0.15
7,"Cc1cc(NS(=O)(=O)c2ccc(N)cc2)no1 [Sulfa-methoxazole] (Biolog plate: PM12, well positions: G5-8)",1.9 ± 1.2
8,"C[C@H]1O[C@@H](n2cc(F)c(=O)[nH]c2=O)[C@H](O)[C@@H]1O [5-fluoro-5'-deoxyuridine] (Biolog plate: PM18, well positions: H1-4)",1.75 ± 0.72
9,"CO[C@H]1/C=C/O[C@@]2(C)Oc3c(C)c(O)c4c(O)c(c(/C=N/N5CCN(C)CC5)c(O)c4c3C2=O)NC(=O)/C(C)=C\C=C\[C@H](C)[C@H](O)[C@@H](C)[C@@H](O)[C@@H](C)[C@H](OC(C)=O)[C@@H]1C [Rifampicin] (Biolog plate: PM12, well positions: H5-8)",17.2 ± 8.3
10,"CC1(C)S[C@@H]2[C@H](NC(=O)[C@H](N)c3ccccc3)C(=O)N2[C@H]1C(=O)O [Ampicillin] (Biolog plate: PM13, well positions: A2-4)",1.06 ± 0.25
11,"O=C(O)c1cc(O)c(O)c(O)c1 [gallic acid] (Biolog plate: PM19, well positions: A5-8)",1.33 ± 0.48
12,"CCN(CC)CCOC(=O)c1ccc(N)cc1 [Procaine] (Biolog plate: PM15, well positions: A2-4)",1.04 ± 0.067
13,"CN(C)CCC=C1c2ccccc2CCc2ccccc21 [amitriptyline] (Biolog plate: PM20, well positions: A2-4)",1.16 ± 0.17
14,"Oc1c(Cl)cc(Cl)c2cccnc12 [5,7-Dichloro-8-hydroxyquinoline] (Biolog plate: PM15, well positions: C1-4)",1.43 ± 0.18
15,"On1ccccc1=S [1-Hydroxy-pyridine-2-thione] (Biolog plate: PM14, well positions: C5-8)",1.1 ± 0.053
16,"Cc1nnc(SCC2=C(C(=O)O)N3C(=O)[C@@H](NC(=O)Cn4cnnn4)[C@H]3SC2)s1 [Cefazolin] (Biolog plate: PM11, well positions: E1-4)",1.12 ± 0.15
17,"COc1ccc(CO)cc1OC [3,4-Dimethoxy-benzyl alcohol] (Biolog plate: PM15, well positions: F1-4)",1.65 ± 0.64

row,SMILES,PosmB-lux reporter fold induction
1,"CN[C@@H]1[C@@H](O)[C@@H](O[C@@H]2[C@@H](O)[C@H](O[C@H]3OC(CN)=CC[C@H]3N)[C@@H](N)C[C@H]2N)OC[C@]1(C)O [Sisomicin] (Biolog plate: PM12, well positions: D1-4)",1.29 ± 0.5
2,"CN(C)c1ccc(C(=C2C=CC(=[N+](C)C)C=C2)c2ccc(N(C)C)cc2)cc1 [crystal violet] (Biolog plate: PM20, well positions: E1-4)",1.24 ± 0.17
3,"CN[C@@H]1[C@H](O[C@H]2[C@H](O[C@H]3[C@H](O)[C@@H](O)[C@H](N=C(N)N)[C@@H](O)[C@@H]3N=C(N)N)O[C@@H](C)[C@]2(O)C=O)O[C@@H](CO)[C@H](O)[C@H]1O [streptomycin] (Biolog plate: PM16, well positions: E1-4)",1.98 ± 0.69
4,"N.N.N.N.N.N.[Cl-].[Cl-].[Cl-].[Co+3] [hexammine cobalt (III) chloride] (Biolog plate: PM19, well positions: H1-4)",1.35 ± 0.2
5,"Cc1noc(NS(=O)(=O)c2ccc(N)cc2)c1C [sulfisoxazole] (Biolog plate: PM18, well positions: C5-8)",1.5 ± 0.35
6,"CCn1cc(C(=O)O)c(=O)c2cc(F)c(N3CCNCC3)cc21 [norfloxacin] (Biolog plate: PM16, well positions: B1-4)",1.91 ± 0.65
7,"CN[C@@H]1[C@H](O)[C@H](NC)[C@H]2O[C@@]3(O)C(=O)C[C@@H](C)O[C@H]3O[C@@H]2[C@H]1O [Spectinomycin] (Biolog plate: PM12, well positions: G1-4)",1.6 ± 0.68
8,"CC1(C)S[C@@H]2[C@H](NC(=O)Cc3ccccc3)C(=O)N2[C@H]1C(=O)O [Penicillin G] (Biolog plate: PM12, well positions: A2-4)",1.02 ± 0.19
9,"Oc1c(I)cc(Cl)c2cccnc12 [5-chloro-7-iodo-8-hydroxy-quinoline] (Biolog plate: PM16, well positions: A9-12)",1.51 ± 0.53
10,"Cn1c(=O)c2c(ncn2C)n(C)c1=O [caffeine] (Biolog plate: PM17, well positions: H5-8)",1.52 ± 0.34
11,"CCS(=O)(=O)CCn1c([N+](=O)[O-])cnc1C [tinidazole] (Biolog plate: PM18, well positions: F5-8)",1 ± 0.3
12,"CO[C@H]1C[C@H](O[C@H]2[C@H](C)[C@@H](O[C@@H]3O[C@H](C)C[C@H](N(C)C)[C@H]3OC(C)=O)[C@@H](C)C[C@@]3(CO3)C(=O)[C@H](C)[C@@H](OC(C)=O)[C@@H](C)[C@@H](C)OC(=O)[C@@H]2C)O[C@@H](C)[C@@H]1OC(C)=O [troleandomycin] (Biolog plate: PM20, well positions: H9-12)",2.33 ± 1.1
13,"Cc1cc(C)nc(NS(=O)(=O)c2ccc(N)cc2)n1 [Sulfamethazine] (Biolog plate: PM12, well positions: D5-8)",1.41 ± 0.34
14,"CCc1cc(C(N)=S)ccn1 [ethionamide] (Biolog plate: PM17, well positions: B9-12)",0.857 ± 0.29
15,"Cc1cc(O)cc(C)c1Cl [chloroxylenol] (Biolog plate: PM16, well positions: H5-8)",1.72 ± 0.43
16,"Nc1ccc(S(=O)(=O)Nc2nccs2)cc1 [Sulfathiazole] (Biolog plate: PM12, well positions: F5-8)",1.89 ± 0.35
